Experimental data published in PubChem BioAssay AID652256 (National Center for Advancing Translational Sciences (NCATS), 2013).
The list shows a part of the results. Activity calls are given as the source filed them.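 How the source made its calls: active means a half-inhibiting concentration could be measured and was below 100 µM; inactive means the rest.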

tested on: Thioredoxin reductase 1 (TXNRD1), rat; test: qHTS Assay for Inhibitors of Mammalian Selenoprotein Thioredoxin Reductase 1 (TrxR1): DTNB Assay; conditions: purified TrxR1, DTNB reduction, A412
Description: The selenoprotein thioredoxin reductase (TrxR; EC 1.8.1.9) is a FAD containing homodimeric pyridine nucleotide-disulfide oxidoreductase with many cellular roles. Together with NADPH and its prime substrate thioredoxin (Trx), the enzyme forms the core of the Trx system. The mammalian Trx system exerts a wide spectrum of functions including redox regulation, antioxidant defense, regulation of transcription factors as well as support of cell growth and replication. Many of these functions involve the reduction of Trx, which may subsequently reduce a number of different substrates including ribonucleotide reductase, peroxiredoxins or NFkB. Mammalian TrxR itself also has a broad substrate specificity, reducing both protein and non-protein substrates, including low molecular weight compounds such as dehydroascorbate, lipoic acid, ubiquinone, and juglone. In addition, several drugs in clinical use for anticancer treatment are indeed known to target TrxR1. This orthogonal DTNB assay seeks to further characterize cherry picks. NIH Molecular Libraries Probe Production Network [MLPCN] NIH Chemical Genomics Center [NCGC] MLPCN Grant: MH090846 Assay Provider: Elias Arner, Karolinska Institute
15 nM TrxR1 is reduced by 250 microM NADPH in TE buffer [50 mM Tris-HCl (pH 7.5), 2 mM EDTA] in a 96-well microtiter plate. Compounds are then added and incubated for 30 min at 30 degrees C. During compound incubation, NADPH consumption is followed by the decrease in absorbance at 340 nm using a VersaMax microplate reader (Molecular Devices) to determine substrate potential of the compound. DTNB is subsequently added to a final concentration of 2.5 mM, and the formation of TNB- is followed at 412 nm at 30 degrees C to assess inhibitory activity of the compound.

Potency, active:
Cc1ccccc1-c1nc(CS(=O)(=O)CC(=O)N2CCc3ccccc3C2)c(C)o1 292 nM
CC1CCN(C(=O)c2ccc(S(=O)(=O)Cc3cc(F)ccc3F)c([N+](=O)[O-])c2)CC1 317 nM
O=C(/C=C/c1ccco1)Nc1cccc(-c2nc3ccccc3[nH]2)c1 10300 nM
